# Sampled rows, rich in hits. Any-hit rate of the full collection: about 13%.
# USP8 block: inhibitors of human USP8 deubiquitinase | P40818 | purified USP8, Ub-rhodamine cleavage fluorescence, 30 min | inhibition, % at 20 µM | 47,000 compounds, 4.2% hits
# Target sequence (P40818 whole entry, looked up): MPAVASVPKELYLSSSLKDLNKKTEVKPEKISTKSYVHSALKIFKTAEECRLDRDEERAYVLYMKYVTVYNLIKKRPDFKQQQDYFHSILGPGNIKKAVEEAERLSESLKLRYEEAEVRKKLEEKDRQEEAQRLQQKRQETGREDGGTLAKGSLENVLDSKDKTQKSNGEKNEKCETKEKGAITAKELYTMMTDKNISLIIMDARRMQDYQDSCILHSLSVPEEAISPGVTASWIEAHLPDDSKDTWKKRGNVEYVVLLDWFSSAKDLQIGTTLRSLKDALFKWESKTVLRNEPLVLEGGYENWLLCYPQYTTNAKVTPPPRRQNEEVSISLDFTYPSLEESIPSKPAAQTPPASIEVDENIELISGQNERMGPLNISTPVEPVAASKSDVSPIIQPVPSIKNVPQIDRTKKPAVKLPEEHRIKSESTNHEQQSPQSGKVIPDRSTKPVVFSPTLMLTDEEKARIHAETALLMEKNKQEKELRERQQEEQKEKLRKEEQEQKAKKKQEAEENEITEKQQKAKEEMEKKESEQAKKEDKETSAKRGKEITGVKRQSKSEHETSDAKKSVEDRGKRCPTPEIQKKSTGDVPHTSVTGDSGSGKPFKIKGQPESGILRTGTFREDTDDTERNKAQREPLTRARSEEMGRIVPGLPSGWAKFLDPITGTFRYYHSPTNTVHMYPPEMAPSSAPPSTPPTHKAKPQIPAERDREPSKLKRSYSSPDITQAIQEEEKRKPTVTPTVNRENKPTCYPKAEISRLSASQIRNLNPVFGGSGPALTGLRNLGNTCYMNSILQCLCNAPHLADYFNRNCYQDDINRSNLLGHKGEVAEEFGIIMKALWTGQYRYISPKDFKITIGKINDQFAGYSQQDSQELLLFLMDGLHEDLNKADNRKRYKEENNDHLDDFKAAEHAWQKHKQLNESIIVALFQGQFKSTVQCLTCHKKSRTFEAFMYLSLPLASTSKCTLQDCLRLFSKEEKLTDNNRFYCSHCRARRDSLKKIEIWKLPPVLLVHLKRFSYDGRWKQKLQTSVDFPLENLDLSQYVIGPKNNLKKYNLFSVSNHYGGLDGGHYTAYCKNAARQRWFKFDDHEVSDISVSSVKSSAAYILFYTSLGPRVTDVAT
# USP10 block: blocks human USP10 ubiquitin-rhodamine cleavage | purified USP10, Ub-rhodamine fluorescence, 60 min | 47,000 compounds, 1.1% hits | inhibition, % at 20 µM | Q14694
# USP28 block: blocks human USP28 ubiquitin-rhodamine cleavage. purified USP28, Ub-rhodamine cleavage fluorescence, 30 min. inhibition, % at 25 µM. 47,000 compounds, 3% hits
# USP17 inh: inhibitors of human USP17 deubiquitinase; A8MUK1; purified USP17, Ub-rhodamine cleavage fluorescence, 3 h; inhibition, % at 50 µM; 47,000 compounds, 6.5% hits
# USP30 block: blocks human USP30 ubiquitin-rhodamine cleavage; Q70CQ3; purified USP30, Ub-rhodamine cleavage fluorescence; inhibition, % at 25 µM; 47,000 compounds, 5.3% hits; AID 1645860
# The depositor's hits bear a star; i = inactive; . = no result shown. Cut-off read from the data, not from the text of the source: active = inhibition above about 30%; inactive = the rest.
SMILES,USP8 block,USP10 block,USP28 block,USP17 inh,USP30 block
Cc1ccc(NC(=O)CC2=NC(=O)C(CC(=O)Nc3ccccc3C)S2)cc1 (stereo not drawn),39*,20,0,-21,-22
COc1ccccc1-c1nc(NC(=O)C2CC(=O)N(C(C)C)C2)n[nH]1 (stereo not drawn),-1,0,-6,-7,-1
CCCOc1cccc(CCC(=O)O)c1,9,1,6,12,14
COc1ccc(NC(=O)C2CC(=O)Nc3cc(-c4ccccc4)nn32)cc1 (stereo not drawn),-2,2,26,56*,27
COc1ccc(-c2nn(-c3ccccc3)c3[nH]c(=O)c(CNc4ccc5c(c4)OCCO5)cc23)cc1OC,78*,23,10,44*,-36
CCCCCCCc1cc(O)cc(O)c1,14,8,77*,5,20
CC(C)(C)c1nn(-c2ccc(Cl)cc2)c2[nH]c(=O)c(CNCCc3ccccc3)cc12,-5,-2,-19,-6,-6
CC1CCc2noc(C3CCN(C(=O)Cc4ccc5c(c4)OCO5)CC3)c2C1 (stereo not drawn),-3,0,13,-6,16
O=C(Cn1cc(C(=O)c2ccccc2)c(=O)c2cc3c(cc21)OCCO3)Nc1ccc2c(c1)OCO2,16,9,5,-1,-30
O=C(CCc1nc2ccccc2s1)Nc1ccc(F)c(F)c1,-15,-7,-34,-30,-70
O=C(NCc1cccnc1)c1cnn2c(C(F)(F)F)cc(-c3ccccc3)nc12,0,-2,2,14,64*
CC(C)CCCCCCCCCCCC(=O)O,8,30*,14,43*,47*
O=C(c1cn(Cc2ccccc2)nc1-c1cccnc1)N1CCCc2ccccc21,-3,-4,-63,-32,-333
N#Cc1cc([N+](=O)[O-])ccc1NC(=O)COC(=O)c1cccc(S(=O)(=O)N2CCc3ccccc32)c1,3,8,8,22,-16
O=c1cc(-c2ccc(F)cc2)oc2ccc(F)cc12,7,3,-10,31*,0
COc1ccc(NC(=O)c2ccc(C)cc2)cc1,0,5,25,45*,31*
Cc1nccc(-c2ccc3c(c2)OCO3)n1,12,1,1,5,-63
CS(=O)(=O)N1CCc2cc(C(=O)Nc3ccc(Cc4ccncc4)cc3)ccc21,-11,5,75*,-9,6
COc1cc(NS(=O)(=O)c2ccc(NC(=O)COc3ccc(C)cc3Br)cc2)nc(OC)n1,3,38*,-5,26,45*
O=C(Nc1ccc(N2CCOCC2)c(S(=O)(=O)Nc2ccccc2Cl)c1)C1CCCC1,5,11,15,8,12
CC(C)Cc1noc(CN2CCC3(CC2)CC3c2nc(-c3cccnc3)no2)n1 (stereo not drawn),-116,-5,-40,-51,-136
Cc1cnnn1-c1ccc(C(=O)Nc2ccccc2Cl)cc1,0,0,.,1,.
Cc1nn(CC(=O)NCc2ccccc2F)c2ccccc12,4,0,4,51*,29
CC(C)(C)c1cc2n(n1)CCN(C(=O)c1ccccc1)C2,13,2,6,8,23
Cc1ccccc1NC(=O)Nc1ccccc1OCc1cc(=O)n2ccccc2n1,13,11,20,50*,42*
SMILES,USP8 block,USP10 block,USP28 block,USP17 inh,USP30 block
Cc1ccccc1Cn1cc(S(=O)(=O)N2CCCC2)ccc1=O,-5,0,-14,-7,-3
CCCc1cc(C2CCCN2C(=O)c2cc(-c3ccccc3)no2)no1 (stereo not drawn),6,3,9,20,32*
NC1=NC2(CCCCC2)N=C(Nc2ccc(F)c(F)c2)N1,0,-2,7,-4,0
Cc1nn2c(C)c(C(=O)NCc3ccc(N(C)C)cc3)cnc2c1-c1ccccc1,-245,-3,0,3,-30
CCc1ccc(S(=O)(=O)c2cn(CC(=O)Nc3ccccc3)c3ccccc3c2=O)cc1,77*,46*,-18,-26,-58
CCc1ccccc1NC(=O)N1CCC2(CC1)Nc1ccccc1-n1cccc12,17,4,11,45*,3
C=C1CCC[C@]2(C)C[C@H]3OC(=O)C(CNCCc4ccc(OC)c(OC)c4)[C@H]3CC12 (stereo partly drawn),-42,-2,7,-11,46*
COc1ccc(-c2nc(SCC(=O)NCc3ccco3)n[nH]2)cc1,-51,0,-9,-13,-22
Cc1ccc(C(C)C)c(OCC(=O)Nc2ccc(S(=O)(=O)Nc3cc(C)nc(C)n3)cc2)c1,-9,8,2,9,1
CNC(=O)[C@H]1C[C@]2(CCCCNC2=O)N(C(=O)Cc2ccc(F)cc2)[C@H]1c1ccccc1,-5,2,-15,-7,-12
CC1=C(c2ccc(C(C)C)cc2)S(=O)(=O)N(CC(=O)Nc2ccccc2C)C1=O,27,13,39*,22,32*
Cc1cccc(NC(=O)Nc2ccc(C)n(CC(=O)N3CCCCC3)c2=O)c1,5,-4,2,0,4
CC(NC(=O)c1ccccc1)c1nc2ccccc2n1CC(=O)Nc1ccc(F)cc1 (stereo not drawn),66*,20,8,39*,17
O=c1c2ccsc2nc2n1CCN(Cc1cccc(F)c1F)CC2,8,-2,6,4,2
CCOc1ccc(NC(=O)N2CCC(N3CCN(C)C(=O)C3=O)CC2)cc1,17,1,0,3,3
Cc1ccc(NC2=NC(c3ccccc3)(C(F)(F)F)C(C#N)=C3C=CC=CN23)cc1 (stereo not drawn),63*,-17,-10,26,-56
COc1ccc(C(=O)Nc2ccc3nc(C)c(C)nc3c2)cc1,-7,0,21,-5,-10
CC(OC(=O)c1c2c(nc3ccccc13)CCCC2)C(=O)Nc1ccc(Cl)cc1Cl (stereo not drawn),-12,0,4,30*,-5
O=c1[nH]c2c(cc1CNc1ccc(Oc3ccccc3)cc1)c(-c1ccc(F)cc1)nn2-c1ccccc1,77*,63*,-31,27,-146
CCOC(=O)CNC(=O)CSc1nc(-c2ccco2)nc2c1c(=O)n(C)c(=O)n2C,17,0,7,23,30
Cc1nn(-c2ccccc2)c2c1nc(CCC(=O)NCc1ccccc1F)c(=O)n2C,-10,0,14,13,43*
COc1ccc(NC(=O)Cc2ccccc2F)cc1S(=O)(=O)N1CCCCC1,3,0,10,.,8
CCCS(=O)(=O)N1CCN(C2CCN(Cc3ccccc3)CC2)CC1,-10,-1,-6,-5,-3
O=C(Cn1nnc(-c2ccc(F)cc2)n1)NCCc1ccccc1,4,4,4,74*,2

# Bioassay records deposited in PubChem by Buhrlage Lab, Dana-Farber Cancer Institute and Novartis Institutes for BioMedical Research (Cambridge, Mass).
